# Results taken from the supplement of paper PMC12067093, “Discovery and optimisation of a covalent ligand for TRIM25 and its application to targeted protein ubiquitination” (Chemical Science, 2025).
# Of roughly 21,000 targets only a part is listed; those with the largest changes were picked by preference.
# Compound: Cc1cc(ccc1-c1ccccc1)C(=O)N1CCCN(CC1)C(=O)CCl [compound 10]
# Assay: probe-labelled cysteine peptide fold change vs DMSO (competition) (log2 fold change); higher = less target engagement (more negative = stronger competition)
# Conditions: THP-1, incubation time: 4 h
# 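Also: competitive profiling in live THP-1 cells: cysteine peptides tagged with an iodoacetamide desthiobiotin (IA-DTB) probe, intensity after compound treatment relative to DMSO-treated cells.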
# Chain of UniProt Q15366 (Q15366 whole entry, looked up): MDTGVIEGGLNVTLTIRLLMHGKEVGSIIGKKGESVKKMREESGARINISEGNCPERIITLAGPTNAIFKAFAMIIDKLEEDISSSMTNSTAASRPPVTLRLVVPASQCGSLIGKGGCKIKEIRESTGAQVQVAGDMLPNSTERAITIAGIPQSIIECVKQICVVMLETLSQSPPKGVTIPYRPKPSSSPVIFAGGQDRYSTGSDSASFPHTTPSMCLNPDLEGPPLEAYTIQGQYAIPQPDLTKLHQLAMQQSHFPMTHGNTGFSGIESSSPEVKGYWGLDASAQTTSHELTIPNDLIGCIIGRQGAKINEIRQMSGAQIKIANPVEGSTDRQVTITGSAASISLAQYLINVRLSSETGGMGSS
# Chain of UniProt P07737 (P07737 whole entry, looked up): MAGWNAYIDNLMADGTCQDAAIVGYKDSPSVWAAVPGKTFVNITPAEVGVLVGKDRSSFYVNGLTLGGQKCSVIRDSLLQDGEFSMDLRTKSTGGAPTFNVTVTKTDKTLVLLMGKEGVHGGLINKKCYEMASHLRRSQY
# Chain of UniProt P08567 (P08567 whole entry, looked up): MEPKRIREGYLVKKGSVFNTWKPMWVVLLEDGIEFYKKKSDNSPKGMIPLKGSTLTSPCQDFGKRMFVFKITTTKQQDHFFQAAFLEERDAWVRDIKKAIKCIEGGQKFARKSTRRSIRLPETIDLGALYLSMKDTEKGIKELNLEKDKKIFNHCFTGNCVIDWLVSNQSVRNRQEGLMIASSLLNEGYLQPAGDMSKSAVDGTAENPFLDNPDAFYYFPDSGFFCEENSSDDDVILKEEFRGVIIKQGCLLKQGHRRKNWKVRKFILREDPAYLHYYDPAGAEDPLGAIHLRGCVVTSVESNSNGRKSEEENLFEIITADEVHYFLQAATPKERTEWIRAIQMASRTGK
# Chain of UniProt Q9HBE1 (Q9HBE1 whole entry, looked up): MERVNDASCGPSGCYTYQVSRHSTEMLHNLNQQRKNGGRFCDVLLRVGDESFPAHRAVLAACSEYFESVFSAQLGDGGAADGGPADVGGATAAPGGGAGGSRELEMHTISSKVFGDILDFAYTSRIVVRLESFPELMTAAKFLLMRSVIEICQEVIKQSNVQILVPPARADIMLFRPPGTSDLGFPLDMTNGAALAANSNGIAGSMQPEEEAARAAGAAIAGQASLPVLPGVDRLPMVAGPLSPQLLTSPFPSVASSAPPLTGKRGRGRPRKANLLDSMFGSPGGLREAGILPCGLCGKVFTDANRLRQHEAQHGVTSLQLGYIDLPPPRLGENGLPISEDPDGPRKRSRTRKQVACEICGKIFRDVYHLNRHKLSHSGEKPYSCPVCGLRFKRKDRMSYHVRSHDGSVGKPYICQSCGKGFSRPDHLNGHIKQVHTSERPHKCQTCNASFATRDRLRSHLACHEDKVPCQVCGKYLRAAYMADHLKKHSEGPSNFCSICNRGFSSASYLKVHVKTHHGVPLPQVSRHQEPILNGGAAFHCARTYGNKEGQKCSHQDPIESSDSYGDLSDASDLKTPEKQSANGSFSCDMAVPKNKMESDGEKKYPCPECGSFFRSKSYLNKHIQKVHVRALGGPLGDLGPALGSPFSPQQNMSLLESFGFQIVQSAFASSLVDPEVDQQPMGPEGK
# Chain of UniProt P00558 (P00558 whole entry, looked up): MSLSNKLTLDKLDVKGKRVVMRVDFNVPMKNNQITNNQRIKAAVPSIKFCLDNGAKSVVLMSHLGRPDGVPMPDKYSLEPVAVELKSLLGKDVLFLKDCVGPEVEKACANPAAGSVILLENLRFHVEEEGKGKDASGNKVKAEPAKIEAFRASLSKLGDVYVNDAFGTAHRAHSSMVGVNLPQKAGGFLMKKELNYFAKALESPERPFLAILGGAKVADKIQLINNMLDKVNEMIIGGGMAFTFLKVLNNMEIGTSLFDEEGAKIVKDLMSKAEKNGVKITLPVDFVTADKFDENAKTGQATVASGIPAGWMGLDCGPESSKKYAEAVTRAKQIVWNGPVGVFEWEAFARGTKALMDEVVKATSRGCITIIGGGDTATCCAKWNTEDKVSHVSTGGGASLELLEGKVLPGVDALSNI
# Chain of UniProt O00743 (O00743 whole entry, looked up): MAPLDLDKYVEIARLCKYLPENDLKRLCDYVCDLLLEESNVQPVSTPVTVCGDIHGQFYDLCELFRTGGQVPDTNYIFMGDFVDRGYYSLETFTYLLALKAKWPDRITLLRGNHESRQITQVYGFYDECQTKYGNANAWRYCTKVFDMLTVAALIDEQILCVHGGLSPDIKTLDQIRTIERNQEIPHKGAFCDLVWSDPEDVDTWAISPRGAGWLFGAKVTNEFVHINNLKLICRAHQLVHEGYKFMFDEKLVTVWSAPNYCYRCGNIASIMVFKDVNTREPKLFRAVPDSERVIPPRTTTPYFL
# Chain of UniProt Q96BP3 (Q96BP3 whole entry, looked up): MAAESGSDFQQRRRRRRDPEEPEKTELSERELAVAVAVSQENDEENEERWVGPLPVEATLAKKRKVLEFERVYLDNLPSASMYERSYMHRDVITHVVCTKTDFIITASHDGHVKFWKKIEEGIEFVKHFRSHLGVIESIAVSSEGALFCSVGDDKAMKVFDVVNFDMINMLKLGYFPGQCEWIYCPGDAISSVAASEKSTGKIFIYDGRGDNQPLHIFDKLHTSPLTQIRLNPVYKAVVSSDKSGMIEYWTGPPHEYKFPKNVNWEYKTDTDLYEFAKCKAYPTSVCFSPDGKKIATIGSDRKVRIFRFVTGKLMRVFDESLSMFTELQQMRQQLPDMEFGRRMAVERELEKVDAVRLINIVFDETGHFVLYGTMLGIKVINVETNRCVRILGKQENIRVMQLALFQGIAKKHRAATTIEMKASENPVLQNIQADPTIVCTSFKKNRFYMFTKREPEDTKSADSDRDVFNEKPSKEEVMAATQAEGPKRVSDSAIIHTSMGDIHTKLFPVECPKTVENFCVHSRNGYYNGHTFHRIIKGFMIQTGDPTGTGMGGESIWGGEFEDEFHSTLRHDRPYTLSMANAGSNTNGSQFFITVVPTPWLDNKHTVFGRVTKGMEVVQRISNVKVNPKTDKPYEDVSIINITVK
# Chain of UniProt P53609 (P53609 whole entry, looked up): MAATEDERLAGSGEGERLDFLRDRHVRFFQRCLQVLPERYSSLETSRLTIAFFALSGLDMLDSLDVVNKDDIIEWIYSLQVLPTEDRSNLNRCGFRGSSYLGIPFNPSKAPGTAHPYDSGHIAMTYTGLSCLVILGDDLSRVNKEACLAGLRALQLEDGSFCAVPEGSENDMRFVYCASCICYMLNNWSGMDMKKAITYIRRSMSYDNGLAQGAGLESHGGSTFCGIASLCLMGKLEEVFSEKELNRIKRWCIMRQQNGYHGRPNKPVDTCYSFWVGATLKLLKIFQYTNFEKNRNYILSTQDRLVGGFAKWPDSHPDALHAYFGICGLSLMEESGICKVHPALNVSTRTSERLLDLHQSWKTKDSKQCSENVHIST
# Chain of UniProt Q15084 (Q15084 whole entry, looked up): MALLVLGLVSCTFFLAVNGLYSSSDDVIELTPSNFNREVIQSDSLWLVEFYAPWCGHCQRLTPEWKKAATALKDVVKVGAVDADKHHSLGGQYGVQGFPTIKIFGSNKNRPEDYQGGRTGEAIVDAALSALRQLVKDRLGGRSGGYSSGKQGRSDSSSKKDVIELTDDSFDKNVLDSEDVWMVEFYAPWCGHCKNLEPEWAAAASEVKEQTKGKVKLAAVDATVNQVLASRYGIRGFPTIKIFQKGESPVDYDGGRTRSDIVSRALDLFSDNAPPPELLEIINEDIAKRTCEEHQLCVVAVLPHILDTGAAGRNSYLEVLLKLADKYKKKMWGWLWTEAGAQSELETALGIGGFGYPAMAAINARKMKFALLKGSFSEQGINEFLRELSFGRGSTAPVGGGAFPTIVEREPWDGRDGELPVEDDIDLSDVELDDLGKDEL
# Chain of UniProt Q01970 (Q01970 whole entry, looked up): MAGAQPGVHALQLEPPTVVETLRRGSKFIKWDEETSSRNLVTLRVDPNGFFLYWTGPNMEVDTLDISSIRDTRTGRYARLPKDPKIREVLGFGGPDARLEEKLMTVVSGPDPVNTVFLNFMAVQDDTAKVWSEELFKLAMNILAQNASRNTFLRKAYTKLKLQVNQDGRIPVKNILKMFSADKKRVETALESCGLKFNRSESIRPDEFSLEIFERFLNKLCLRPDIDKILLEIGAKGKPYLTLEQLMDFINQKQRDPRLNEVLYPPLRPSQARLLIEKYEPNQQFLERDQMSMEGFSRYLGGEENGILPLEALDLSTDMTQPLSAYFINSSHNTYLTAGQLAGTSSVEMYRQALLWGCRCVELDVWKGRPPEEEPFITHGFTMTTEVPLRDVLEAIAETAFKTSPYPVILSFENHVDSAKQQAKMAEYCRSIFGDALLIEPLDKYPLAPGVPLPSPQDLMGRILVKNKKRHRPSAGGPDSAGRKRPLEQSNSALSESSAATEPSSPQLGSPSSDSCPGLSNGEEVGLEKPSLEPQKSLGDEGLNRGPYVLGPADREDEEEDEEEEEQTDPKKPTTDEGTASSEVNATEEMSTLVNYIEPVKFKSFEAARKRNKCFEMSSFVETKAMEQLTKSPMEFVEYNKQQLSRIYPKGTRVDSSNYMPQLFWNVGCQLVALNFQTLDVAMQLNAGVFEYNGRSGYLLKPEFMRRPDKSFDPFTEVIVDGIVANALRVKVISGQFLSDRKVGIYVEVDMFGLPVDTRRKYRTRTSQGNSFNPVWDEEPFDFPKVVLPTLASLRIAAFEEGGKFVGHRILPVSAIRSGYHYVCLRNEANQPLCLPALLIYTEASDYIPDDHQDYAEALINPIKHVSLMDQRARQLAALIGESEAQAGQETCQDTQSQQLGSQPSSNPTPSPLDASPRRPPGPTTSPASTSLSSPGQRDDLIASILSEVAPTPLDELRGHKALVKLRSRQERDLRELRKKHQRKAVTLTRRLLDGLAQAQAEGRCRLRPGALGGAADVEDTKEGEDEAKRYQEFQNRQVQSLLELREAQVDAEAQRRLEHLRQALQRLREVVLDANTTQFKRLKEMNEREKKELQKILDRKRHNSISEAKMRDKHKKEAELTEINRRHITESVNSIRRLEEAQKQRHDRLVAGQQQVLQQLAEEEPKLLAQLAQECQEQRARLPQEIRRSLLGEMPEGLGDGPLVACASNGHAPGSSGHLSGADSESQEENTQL
Target,probe-labelled cysteine peptide fold change (10 µM),probe-labelled cysteine peptide fold change (50 µM)
PINX1_Q96BK5_94_NNHLGLGATINNEDNWIAHQDDFNQLLAELNTCHGQETTDSSDKK (UniProt Q96BK5),0.15,0.124
PDCD6IP_Q8WUM4_691_CSDIVFAR (UniProt Q8WUM4),-0.00307,-0.0695
PLCB3_Q01970_360_CVELDVWK (UniProt Q01970),0.0505,-0.317
PPWD1_Q96BP3_287_AYPTSVCFSPDGK (UniProt Q96BP3),0.0829,0.156
PCBP2_Q15366_158_AITIAGIPQSIIECVK (UniProt Q15366),0.149,-0.0185
PGK1_P00558_316_TGQATVASGIPAGWMGLDCGPESSK (UniProt P00558),-0.217,0.0673
POLE_Q07864_600_HALEEEEKVPVEQVTNFEEVCDEIK (UniProt Q07864),-0.247,-1.05
PLXNB2_O15031_1149_TLTETDLYCEPPEVQPPPK (UniProt O15031),-0.174,-0.00622
PDIA6_Q15084_291_RTCEEHQLCVVAVLPHILDTGAAGR (UniProt Q15084),0.0625,-0.132
PPP4C_P60510_193_KQEVPHDGPMCDLLWSDPEDTTGWGVSPR (UniProt P60510),-0.0839,-0.279
PLEKHF2_Q9H8W4_219_ICDFCYDLLSAGDMATCQPAR (UniProt Q9H8W4),-0.498,-0.228
PPP2R2D_Q66LE6_245_SFNIVDIKPANMEELTEVITAAEFHPHQCNVFVYSSSK (UniProt Q66LE6),-0.00789,-0.502
PFN1_P07737_128_KCYEMASHLRR (UniProt P07737),-0.531,-0.695
PECAM1_P16284_109_CTVIVNNK (UniProt P16284),0.0288,0.348
PPP5D1_E7EU14_47_YQECNK<|>PPP5C_P53041_139_YQECNK (UniProt P53041+E7EU14),0.0409,-0.0811
PPP6C_O00743_129_QITQVYGFYDECQTK (UniProt O00743),0.0334,0.309
PELP1_Q8IZL8_71_SAPHLPGLMCLLR (UniProt Q8IZL8),-1.13,-0.883
PHKA1_P46020_238_GGPQSVIHVLADEVQHCQSILNSLLPR (UniProt P46020),0.143,-0.161
PCID2_Q5JVF3_152_VCASDTR (UniProt Q5JVF3),0.19,0.0189
PDIA3_P30101_85+92_VDCTANTNTCNK (UniProt P30101),-0.107,-0.048
PGGT1B_P53609_162_ALQLEDGSFCAVPEGSENDMR (UniProt P53609),-0.0186,-0.573
PATZ1_Q9HBE1_610_KYPCPECGSFFR (UniProt Q9HBE1),0.149,0.151
POFUT1_Q9H488_249_NACAMLK (UniProt Q9H488),-0.308,-0.164
PLEK_P08567_295_GCVVTSVESNSNGR (UniProt P08567),-0.14,-0.138
PHGDH_O43175_18_VLISDSLDPCCR (UniProt O43175),-0.444,-0.677
PML_P29590_479+484_CSQTQCPR (UniProt P29590),-0.494,-1.17
PM20D2_Q8IYS1_14_MRPGGERPVEGGACNGR (UniProt Q8IYS1),-0.16,-0.608
PCBP1_Q15365_158_AITIAGVPQSVTECVK (UniProt Q15365),0.332,-0.0314
PLXNB2_O15031_1504+1506_GQPCSCWPRPDSVVLEWRPGSTAQILSDLDLTSQR (UniProt O15031),-0.0809,-0.762
